Assay results published in PubChem BioAssay (Tox21).
“And” between values parts separate entries of the source, which are not always exact repeats. Equal values may be shown once. A structure can be active in one record and inactive in another. The source made the active and inactive calls. A call without a number means that no potency is given here. Unless noted, calls come from the whole dose curve; as a rule, active = well fitted curve in the direction sought with a large enough effect in the repeat runs; inconclusive = weak or mixed curves; inactive = no such curve, though single readings can be large; an effect the other way counts as inactive or inconclusive.

Tests used:
[1] = qHTS assay to identify small molecule antagonists of the thyroid receptor (TR) signaling pathway - cell viability counter screen (AID 743064); note: nearly all actives have a fitted effect of over 50% in size; note: potency is the fitted concentration of half-maximal effect
Method in brief: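 GH3.TRE-Luc rat pituitary cells dosed after 4 hr plating, co-stimulated with T3 at 1 nM final, incubated 23.5 h at 37 C. Viability measured in the same wells by CellTiter-Fluor fluorescence after 30 min further at 37 C.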

[2] = test system: thyroid hormone receptor (rat, GH3 cells); assay: qHTS assay to identify small molecule agonists of the thyroid receptor (TR) signaling pathway (AID 743066; calls by dose curve)
[3] = molecular target: Estrogen receptor (Homo sapiens) (UniProt P03372); assay: qHTS assay to identify small molecule antagonists of the estrogen receptor alpha (ER-alpha) signaling pathway (AID 743069; active = well fitted curve in the direction sought with a large enough effect in the signal ratio in the repeat runs, not every such curve was filed as active; inconclusive = weak or mixed curves, or effect the other way; inactive = no such curve, though single readings can be large or run the other way; the % refers to the signal ratio)
Sequence of Estrogen receptor (Homo sapiens) (P03372 whole entry, looked up): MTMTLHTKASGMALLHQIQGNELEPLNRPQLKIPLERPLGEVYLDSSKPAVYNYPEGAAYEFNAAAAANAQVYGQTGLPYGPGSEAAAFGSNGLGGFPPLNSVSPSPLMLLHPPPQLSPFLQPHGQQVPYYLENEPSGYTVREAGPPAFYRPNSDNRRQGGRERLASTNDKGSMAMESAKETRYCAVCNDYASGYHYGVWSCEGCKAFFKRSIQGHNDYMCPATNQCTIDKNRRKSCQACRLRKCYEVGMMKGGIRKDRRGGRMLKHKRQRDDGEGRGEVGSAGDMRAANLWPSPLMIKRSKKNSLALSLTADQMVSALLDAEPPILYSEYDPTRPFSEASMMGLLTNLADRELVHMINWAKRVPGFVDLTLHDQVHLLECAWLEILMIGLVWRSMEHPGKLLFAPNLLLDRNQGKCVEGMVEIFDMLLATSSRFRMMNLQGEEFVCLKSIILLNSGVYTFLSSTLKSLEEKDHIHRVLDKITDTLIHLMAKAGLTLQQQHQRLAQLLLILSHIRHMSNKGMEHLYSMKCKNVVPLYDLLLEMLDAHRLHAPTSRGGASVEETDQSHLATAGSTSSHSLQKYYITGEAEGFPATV
Method in brief: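 ER-alpha-UAS-bla GripTite HEK293 line; 2% charcoal-stripped FBS overnight; plated, 4 hr 37C/5% CO2; cpd in DMSO + 17beta-estradiol, 18 hr 37C; LiveBLAzer B/G FRET substrate 2 hr RT; fluorescence intensity.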

[4] = qHTS assay to identify small molecule antagonists of the estrogen receptor alpha (ER-alpha) signaling pathway - cell viability counter screen (AID 743074; calls by dose curve;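 note: HEK293 cells carrying ER-alpha-UAS-bla reporter stimulated with 17beta-estradiol; nearly all actives have a fitted effect of over 45% in size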)
[5] = molecular target: Estrogen receptor (Homo sapiens) (UniProt P03372); assay: qHTS assay to identify small molecule agonists of the estrogen receptor alpha (ER-alpha) signaling pathway (AID 743075; calls by dose curve;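 note: HEK293 GripTite cells with ER-alpha and UAS-driven beta-lactamase reporter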; note: potency is the fitted concentration of half-maximal effect)
[6] = molecular target: Estrogen receptor (Homo sapiens) (UniProt P03372); assay: qHTS assay to identify small molecule agonists of the estrogen receptor alpha (ER-alpha) signaling pathway using the BG1 cell line (AID 743079); note: nearly all actives have a fitted effect of over 20% in size; note: potency is the fitted concentration of half-maximal effect
[7] = qHTS assay to identify small molecule antagonists of the estrogen receptor alpha (ER-alpha) signaling pathway using the BG1 cell line (AID 743080; calls by dose curve;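 note: BG1 cells stimulated with 17beta-estradiol alongside compound; series mostly up to about 70 µM; nearly all actives have a fitted effect of over 25% in size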)
Method in brief: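 After 5 days in phenol-red-free 10% charcoal-stripped FBS medium, BG1-Luc-4E2 cells were seeded, left 24 h at 37 C, co-treated with compounds and 17beta-estradiol for 21.5 h, then assayed for viability and luciferase.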

[8] = qHTS assay to identify small molecule antagonists of the estrogen receptor alpha (ER-alpha) signaling pathway using the BG1 cell line - cell viability counter screen (AID 743081);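 note: compound given together with 17beta-estradiol as the ER stimulus; nearly all actives have a fitted effect of over 45% in size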; note: potency is the fitted concentration of half-maximal effect
[9] = molecular target: Aromatase (Homo sapiens) (UniProt P11511); assay: qHTS assay to identify aromatase inhibitors (AID 743083); note: nearly all actives have a fitted effect of over 55% in size; note: potency is the fitted concentration of half-maximal effect
Sequence of Aromatase (Homo sapiens) (P11511 whole entry, looked up): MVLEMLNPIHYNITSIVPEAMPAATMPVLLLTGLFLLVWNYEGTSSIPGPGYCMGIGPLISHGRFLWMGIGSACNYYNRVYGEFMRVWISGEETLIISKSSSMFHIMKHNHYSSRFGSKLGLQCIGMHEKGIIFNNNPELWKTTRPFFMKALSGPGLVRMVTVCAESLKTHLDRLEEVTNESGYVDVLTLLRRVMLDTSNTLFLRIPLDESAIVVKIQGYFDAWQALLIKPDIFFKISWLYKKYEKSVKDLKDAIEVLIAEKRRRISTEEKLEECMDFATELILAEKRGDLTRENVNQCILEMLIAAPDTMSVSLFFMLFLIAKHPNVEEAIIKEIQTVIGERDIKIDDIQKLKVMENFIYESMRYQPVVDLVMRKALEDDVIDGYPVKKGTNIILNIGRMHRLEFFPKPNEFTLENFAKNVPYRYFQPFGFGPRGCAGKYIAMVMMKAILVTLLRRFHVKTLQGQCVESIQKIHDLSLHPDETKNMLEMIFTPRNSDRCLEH

[10] = qHTS assay to identify aromatase inhibitors - cell viability counter screen (AID 743084);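 note: cells stimulated with testosterone during compound exposure; nearly all actives have a fitted effect of over 55% in size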; note: potency is the fitted concentration of half-maximal effect
[11] = molecular target: Aryl hydrocarbon receptor (Homo sapiens) (UniProt P35869); assay: qHTS assay to identify small molecule that activate the aryl hydrocarbon receptor (AhR) signaling pathway (AID 743085); note: nearly all actives have a fitted effect of over 15% in size; note: potency is the fitted concentration of half-maximal effect;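 for activation: HG2L7.5c1 human HepG2 liver cells with stably integrated DRE-driven firefly reporter; series mostly up to about 70 µM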
Sequence of Aryl hydrocarbon receptor (Homo sapiens) (P35869 whole entry, looked up): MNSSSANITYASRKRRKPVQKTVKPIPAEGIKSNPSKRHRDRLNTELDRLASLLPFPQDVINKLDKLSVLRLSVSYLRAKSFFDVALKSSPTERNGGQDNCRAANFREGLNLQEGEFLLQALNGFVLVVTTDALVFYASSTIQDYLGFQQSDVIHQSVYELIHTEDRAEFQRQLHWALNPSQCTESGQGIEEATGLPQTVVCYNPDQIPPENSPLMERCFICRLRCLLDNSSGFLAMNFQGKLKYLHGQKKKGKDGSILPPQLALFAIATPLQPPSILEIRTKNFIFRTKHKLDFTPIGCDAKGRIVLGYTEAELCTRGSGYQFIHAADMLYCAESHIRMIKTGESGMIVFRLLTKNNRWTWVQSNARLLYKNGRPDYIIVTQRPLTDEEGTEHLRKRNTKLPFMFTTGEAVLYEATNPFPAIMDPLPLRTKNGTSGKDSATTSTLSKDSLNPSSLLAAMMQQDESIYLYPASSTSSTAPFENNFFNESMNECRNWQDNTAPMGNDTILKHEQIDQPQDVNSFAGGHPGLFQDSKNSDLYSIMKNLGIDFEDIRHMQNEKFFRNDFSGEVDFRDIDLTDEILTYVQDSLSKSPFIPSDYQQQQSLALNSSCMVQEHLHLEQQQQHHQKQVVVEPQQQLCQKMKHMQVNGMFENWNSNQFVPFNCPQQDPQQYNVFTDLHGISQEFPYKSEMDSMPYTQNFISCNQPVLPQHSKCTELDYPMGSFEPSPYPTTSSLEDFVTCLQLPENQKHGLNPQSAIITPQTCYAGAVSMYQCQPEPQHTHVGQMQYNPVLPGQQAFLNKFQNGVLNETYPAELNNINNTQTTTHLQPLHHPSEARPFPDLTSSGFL
Method in brief: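 HepG2 cells stably carrying a 20-DRE firefly luciferase reporter (HG2L7.5c1) treated with compound for 24 hr at 37C. Luciferase read by ONE-Glo luminescence, with CellTiter-Fluor viability read first.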

[12] = qHTS assay to identify small molecule that activate the aryl hydrocarbon receptor (AhR) signaling pathway - cell viability counter screen (AID 743086); note: nearly all actives have a fitted effect of over 45% in size; note: potency is the fitted concentration of half-maximal effect
Method in brief: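 Cytotoxicity counter screen: CellTiter-Fluor signal (30 min, 37 C) in 4000 HepG2 cells/well carrying the DRE-luciferase reporter, following 24 h compound exposure at 37 C.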

[13] = qHTS assay to identify small molecule antagonists of the peroxisome proliferator-activated receptor gamma (PPARg) signaling pathway - cell viability counter screen (AID 743194); note: nearly all actives have a fitted effect of over 55% in size; note: potency is the fitted concentration of half-maximal effect
Method in brief: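 Viability was measured as CellTiter-Glo luminescence in GeneBLAzer PPARg UAS-bla HEK293H cells. These cells had been exposed 17 h at 37 C to compounds together with rosiglitazone at 50 nM final, with the beta-lactamase readout taken in the same wells.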

[14] = qHTS assay for small molecule agonists of the antioxidant response element (ARE) signaling pathway (AID 743202; active = well fitted activation curve with a large enough effect in the signal ratio in the repeat runs, not every such curve was filed as active; inconclusive = weak or mixed curves, or effect the other way; inactive = no such curve, though single readings can be large or run the other way; the % refers to the signal ratio; note: potency is the fitted concentration of half-maximal effect)
Method in brief: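 Quantitative high-throughput format in HepG2 cells bearing an integrated ARE-beta-lactamase reporter. Compound exposure lasted 16 h at 37 C, and fluorescence was read 2 h after adding LiveBLAzer B/G substrate at room temperature.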

[15] = qHTS assay for small molecule agonists of the antioxidant response element (ARE) signaling pathway - cell viability counter screen (AID 743203; calls by dose curve; note: nearly all actives have a fitted effect of over 55% in size; note: potency is the fitted concentration of half-maximal effect)
Method in brief: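 CellSensor ARE-bla HepG2 cells, 2,000 per well, rested 5 hrs at 37C/5% CO2, then exposed to compound in DMSO for 16 hrs; viability read as CellTiter-Glo luminescence after 30 min at room temperature, in the reporter wells.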

[16] = qHTS assay for small molecule activators of the heat shock response signaling pathway - cell viability counter screen (AID 743209); note: nearly all actives have a fitted effect of over 50% in size; note: potency is the fitted concentration of half-maximal effect
Method in brief: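 CellSensor HSE-bla HeLa cells, plated overnight at 37 C/5% CO2, were exposed to compounds in DMSO for 5 h at 37 C. Viability was then read in the same wells by CellTiter-Glo luminescence after 30 min at room temperature.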

[17] = qHTS assay for small molecule activators of the heat shock response signaling pathway (AID 743210; active = well fitted activation curve with a large enough effect in the signal ratio in the repeat runs, with a control signal flat, not every such curve was filed as active; inconclusive = weak or mixed curves; the % refers to the signal ratio;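 note: HeLa cells with beta-lactamase reporter driven by heat shock elements; series mostly up to about 63 µM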)
Method in brief: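 HeLa HSE-bla cells, overnight plating; cpd in DMSO 5 h, 37 C; LiveBLAzer B/G FRET substrate 2.5 h RT; fluorescence intensity read.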

[18] = qHTS assay to identify small molecule antagonists of the thyroid receptor (TR) signaling pathway (AID 743065); note: nearly all actives have a fitted effect of over 55% in size; note: potency is the fitted concentration of half-maximal effect
Method in brief: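 Antagonism measured as loss of luciferase signal in GH3 cells stably carrying a TRE-luciferase reporter, co-treated with compound and T3 (1 nM final) for 23.5 h at 37 C. Viability was read in the same well by CellTiter-Fluor.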

[19] = molecular target: Peroxisome proliferator-activated receptor gamma (Homo sapiens) (UniProt P37231); assay: qHTS assay to identify small molecule agonists of the peroxisome proliferator-activated receptor gamma (PPARg) signaling pathway (AID 743094; active = well fitted activation curve with a large enough effect in the signal ratio in the repeat runs, not every such curve was filed as active; inconclusive = weak or mixed curves, or effect the other way; inactive = no such curve, though single readings can be large or run the other way; the % refers to the signal ratio; note: potency is the fitted concentration of half-maximal effect)
Sequence of Peroxisome proliferator-activated receptor gamma (Homo sapiens) (P37231 whole entry, looked up): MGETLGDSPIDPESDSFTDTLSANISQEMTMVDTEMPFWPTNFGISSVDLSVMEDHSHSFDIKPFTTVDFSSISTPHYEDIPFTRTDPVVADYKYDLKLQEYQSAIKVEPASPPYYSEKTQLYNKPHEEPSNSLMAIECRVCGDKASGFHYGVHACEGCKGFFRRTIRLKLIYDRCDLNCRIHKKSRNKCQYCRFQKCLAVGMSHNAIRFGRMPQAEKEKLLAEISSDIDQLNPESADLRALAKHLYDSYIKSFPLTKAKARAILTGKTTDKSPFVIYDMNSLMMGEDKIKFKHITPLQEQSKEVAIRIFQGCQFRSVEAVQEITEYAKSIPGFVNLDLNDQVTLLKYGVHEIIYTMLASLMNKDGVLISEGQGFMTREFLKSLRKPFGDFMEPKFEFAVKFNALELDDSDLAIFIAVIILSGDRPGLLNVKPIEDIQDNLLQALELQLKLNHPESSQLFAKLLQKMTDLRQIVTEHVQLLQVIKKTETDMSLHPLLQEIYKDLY
Method in brief: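 GeneBLAzer PPARg UAS-bla HEK293H cells carrying a stably integrated beta-lactamase reporter were pre-incubated 5 h at 37C, then exposed to compounds in DMSO for 17 h at 37C; LiveBLAzer B/G FRET substrate was added for 1 h at room temperature and fluorescence read.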

[20] = molecular target: Peroxisome proliferator-activated receptor gamma (Homo sapiens) (UniProt P37231); assay: qHTS assay to identify small molecule antagonists of the peroxisome proliferator-activated receptor gamma (PPARg) signaling pathway (AID 743191; calls by dose curve; note: series mostly up to about 63 µM; nearly all actives have a fitted effect of over 30% in size)
Method in brief: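 Beta-lactamase reporter under UAS control in HEK293H PPARg-bla cells; compound treatment 17 h at 37C. Read-out: fluorescence intensity after 1 h room-temperature incubation with LiveBLAzer B/G FRET substrate.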

O=C(O)c1cc(-c2ccc(F)cc2F)ccc1O
Potency [1]: inactive | outcome [2]: inactive | Potency [3]: inactive | Potency [4]: inactive | Potency [5]: inactive | Potency [6]: inactive | Potency [7]: inactive | Potency [8]: inactive | Potency [9]: inactive | Potency [10]: inactive | Potency [11]: inactive | Potency [12]: inactive | Potency [13]: inactive | Potency [14]: 13.3 µM (active) | Potency [15]: inactive | Potency [16]: inactive | Potency [17]: inactive

COc1cccc2c1C(=O)c1c(O)c3c(c(O)c1C2=O)C[C@@](O)(C(C)=O)C[C@@H]3O[C@H]1C[C@H](N)[C@H](O)[C@H](C)O1
Potency [1]: 1.06 µM (active) and 218 nM (active) | Potency [18]: 596 nM (active) and 154 nM (active) | Potency [4]: inactive | Potency [8]: 21.1 µM (active) and 27.5 µM (active) | Potency [9]: 3.76 µM (active) and 615 nM (active) | Potency [10]: 10.6 µM (active) and 8.69 µM (active) | Potency [11]: 2.45 µM (active) | Potency [12]: 5.96 µM (active) and 24.5 µM (active) | Potency [13]: 34.9 µM (active) and 33.5 µM (active) | Potency [15]: 8.69 µM (active) and 13.3 µM (active)

Cc1cccc(C(=O)O)c1O
Potency [1]: inactive | outcome [2]: inactive | Potency [3]: inactive | Potency [4]: inactive | Potency [5]: inactive | Potency [6]: inactive | Potency [7]: inactive | Potency [8]: inactive | Potency [9]: inactive | Potency [10]: inactive | Potency [11]: inactive | Potency [12]: inactive | Potency [19]: inactive | Potency [13]: inactive | Potency [15]: inactive

CN1CCC[C@@H]1CCO[C@](C)(c1ccccc1)c1ccc(Cl)cc1
Potency [1]: 23.7 µM (active) | Potency [18]: 26.6 µM (active) | Potency [4]: inactive | Potency [8]: inactive | Potency [11]: inactive | Potency [15]: 29.8 µM (active) | Potency [16]: inactive | Potency [17]: inactive

c1ccc(C(O[C@@H]2CCCN(CCc3ccc4c(c3)OCO4)C2)c2ccccc2)cc1
Potency [1]: 24.3 µM (active) | Potency [18]: 30.6 µM (active) | Potency [3]: inactive | Potency [5]: inactive | Potency [8]: inactive | Potency [15]: 61.1 µM (active) | Potency [16]: inactive

CCCCCCCC/C=C\CCCCCCCCN
Potency [1]: inactive | outcome [2]: inactive | Potency [3]: inactive | Potency [4]: inactive | Potency [5]: inactive | Potency [6]: inactive | Potency [7]: inactive | Potency [8]: inactive | Potency [9]: inactive | Potency [10]: inactive | Potency [11]: inactive | Potency [12]: inactive | Potency [19]: inactive | Potency [14]: inactive | Potency [16]: inactive | Potency [17]: inactive

CN(C)C(=O)COC(=O)Cc1ccc(OC(=O)c2ccc(N=C(N)N)cc2)cc1
Potency [1]: inactive | Potency [18]: inactive | outcome [2]: inactive | Potency [4]: inactive | Potency [8]: inactive | Potency [12]: inactive | Potency [13]: inactive | Potency [14]: inactive | Potency [15]: inactive | Potency [16]: inactive | Potency [17]: inactive

CC(C)(C)c1ccc(C(O)CCCN2CCC(C(O)(c3ccccc3)c3ccccc3)CC2)cc1 (stereo not drawn)
Potency [1]: inactive and 5.96 µM (active) | outcome [2]: inactive | Potency [3]: inactive | Potency [4]: inactive | Potency [5]: inactive | Potency [6]: inactive | Potency [7]: inactive | Potency [8]: inactive | Potency [9]: inactive and 29.8 µM (active) | Potency [10]: inactive | Potency [11]: inactive | Potency [19]: inactive | Potency [15]: 11.9 µM (active) | Potency [16]: 21.1 µM (active)

C#CC1(O)CC[C@H]2[C@@H]3CCC4=CCCC[C@@H]4[C@H]3CC[C@@]21C (stereo partly drawn)
Potency [1]: 30.6 µM (active) | Potency [18]: 30.6 µM (active) | Potency [3]: inactive | Potency [4]: inactive | Potency [5]: 57.4 nM [inconclusive] (active) and 77.6 nM [inconclusive] (active) | Potency [6]: 40.3 nM (active) and 21.7 nM (active) | Potency [7]: inactive | Potency [8]: inactive | Potency [9]: inactive and 61.1 µM (active) | Potency [10]: inactive and 54.5 µM (active) | Potency [11]: inactive | Potency [12]: inactive | Potency [19]: inactive | Potency [13]: 18.8 µM (active) | Potency [15]: 61.1 µM (active) and 13.3 µM (active) | Potency [16]: 11.9 µM (active)

CCOC(=O)c1ccc(C2CCC(NC[C@H](O)COc3ccc(O)c(NS(C)(=O)=O)c3)CC2)cc1 (stereo partly drawn)
Potency [1]: 39.9 µM (active) | Potency [18]: 28.3 µM (active) | Potency [8]: inactive | Potency [11]: inactive | Potency [15]: 50.2 µM (active) | Potency [16]: inactive | Potency [17]: inactive

CCCCCCC1CCCC(=O)O1 (stereo not drawn)
Potency [1]: inactive | Potency [18]: inactive | outcome [2]: inactive | Potency [4]: inactive | Potency [8]: inactive | Potency [12]: inactive | Potency [13]: inactive | Potency [14]: inactive | Potency [15]: inactive | Potency [16]: inactive | Potency [17]: inactive

Clc1ccnc(Cl)n1
Potency [1]: inactive | outcome [2]: inactive | Potency [3]: inactive | Potency [4]: inactive | Potency [5]: inactive | Potency [6]: inactive | Potency [7]: inactive | Potency [8]: inactive | Potency [9]: inactive | Potency [10]: inactive | Potency [11]: inactive | Potency [12]: inactive | Potency [19]: inactive | Potency [13]: inactive | Potency [14]: inactive | Potency [15]: inactive | Potency [16]: inactive | Potency [17]: inactive

Cc1nc(-c2ccc(Cl)cc2)oc1COC(C)(C)C(=O)O
Potency [1]: inactive | Potency [18]: inactive | outcome [2]: inactive | Potency [4]: inactive | Potency [8]: inactive | Potency [12]: inactive | Potency [13]: inactive | Potency [14]: inactive | Potency [15]: inactive | Potency [17]: inactive

Sc1nc2ccccc2s1
Potency [1]: inactive | Potency [18]: inactive | outcome [2]: inactive | Potency [4]: inactive | Potency [8]: inactive | Potency [10]: inactive | Potency [12]: inactive | Potency [13]: inactive | Potency [14]: inactive | Potency [15]: inactive | Potency [16]: inactive

Cc1c(C)c2c(c(C)c1O)CC[C@@](C)(CCC[C@H](C)CCC[C@H](C)CCCC(C)C)O2
Potency [1]: inactive | outcome [2]: inactive | Potency [3]: inactive | Potency [4]: inactive | Potency [5]: inactive | Potency [6]: inactive | Potency [7]: inactive | Potency [8]: inactive | Potency [9]: inactive | Potency [10]: inactive | Potency [11]: inactive | Potency [12]: inactive | Potency [19]: inactive | Potency [15]: inactive | Potency [16]: inactive

CCc1oc2ccccc2c1C(=O)c1cc(I)c(O)c(I)c1
Potency [1]: 29.8 µM (active) | Potency [18]: 21.1 µM (active) | outcome [2]: inactive | Potency [5]: inactive | Potency [8]: inactive | Potency [10]: inactive | Potency [12]: inactive | Potency [19]: 0.952 µM (active) | Potency [20]: inactive | Potency [13]: 13.3 µM (active) | Potency [15]: 26.6 µM (active) | Potency [16]: inactive
